Records with an inconclusive call do not appear. A call without a number means that no potency is given here. Calls of active or inactive are those of the source. Calls follow the shape of the dose curve; as a rule, active = well fitted curve in the direction sought with a large enough effect; inconclusive = small, poorly fitted or top-dose-only effect, or another doubt; inactive = no such curve, though single readings can be large; an effect the other way counts as inactive or inconclusive.
How the values were obtained:
[1] = target: Aldehyde dehydrogenase, mitochondrial (Homo sapiens) (UniProt P05091); test: qHTS for Inhibitors of the Aldehyde Dehydrogenase Family (ALDH2) Primary screen (AID 2061308); also: nearly all actives have a fitted effect of over 55% in size
[2] = target: Retinaldehyde dehydrogenase 3 (Homo sapiens) (UniProt P47895); test: qHTS for Inhibitors of the Aldehyde Dehydrogenase Family (ALDH1A3) Primary screen (AID 2061315)

**Q.** What does the source list for `Cc1cc(C)nc(NC(=S)N2CCN(c3ccc(C(=O)O)cc3)CC2)c1`?
**A.** Potency [1]: inactive; Potency [2]: inactive

**Q.** `COc1ccc(OC)c(NC(=O)C(OC(=O)CNC(=O)c2ccccc2)c2ccccc2)c1` (stereo not given) was tested. Which Potency [1] did it give?
**A.** inactive

**Q.** What about the Potency [2] of the same compound?
**A.** inactive

**Q.** Which results are given for `CCCn1c(-c2ccc(F)cc2)nc2c(N3CCC(N(C)C)C3)nc(C)nc21` (stereo not given)?
**A.** Potency [1]: inactive; Potency [2]: inactive

**Q.** Which Potency [1] does the source give for `Cc1ccc(OCCn2c(CCNC(=O)C3CCCCC3)nc3ccccc32)cc1` here?
**A.** inactive

**Q.** What about the Potency [2] of the same compound?
**A.** inactive

**Q.** With `Cc1nc(C(C)N(C)c2ncnc3ccc(-c4ccc5c(c4)OCO5)cc23)cs1` (stereo not given) as the compound, how does the Potency [1] read?
**A.** inactive

**Q.** And the Potency [2]?
**A.** inactive

**Q.** What does the source list for `CCCn1c(-c2ccc(F)cc2)nc2c(NC3CC4CCC(C3)N4C)nc(C)nc21` (stereo not given)?
**A.** Potency [1]: inactive; Potency [2]: inactive

**Q.** Which results are given for `C[C@@H]1O[C@@H](O[C@H]2[C@H](OC(=O)[C@]34CCC(C)(C)C[C@H]3C3=CCC5[C@@]6(C)C[C@H](O)[C@H](O[C@@H]7O[C@H](CO)[C@@H](O[C@@H]8O[C@H](CO)[C@@H](O)[C@H](O)[C@H]8O)[C@H](O)[C@H]7O)[C@@](C)(CO)C6[C@H](O)C[C@@]5(C)[C@]3(C)C[C@H]4O)OC[C@H](O)[C@@H]2O)[C@H](O)[C@H](O)[C@H]1O[C@@H]1OC[C@@H](O)[C@H](O[C@@H]2OC[C@](O)(CO)[C@H]2O)[C@H]1O` (stereo not given in full)?
**A.** activity change, negative = inhibition [1]: -1.66% [at 11.2 µM] (inactive); activity change, negative = inhibition [2]: -12.4% [at 11.2 µM] (inactive)

**Q.** Which results are given for `CCCn1c(-c2ccc(F)cc2)nc2c(NCCCCN3CCCC3)nc(C)nc21`?
**A.** Potency [1]: inactive; Potency [2]: inactive

**Q.** With `Fc1ccc(-c2ccc(Nc3nc(-c4ccncc4)nc4ccccc34)cc2F)c(Cl)c1` as the compound, how does the Potency [1] read?
**A.** inactive

**Q.** And the Potency [2]?
**A.** inactive

**Q.** Which Potency [1] does the source give for `Cc1ccc(OCCn2c(CCNC(=O)C3CCNCC3)nc3ccccc32)cc1` here?
**A.** inactive

**Q.** What about the Potency [2] of the same compound?
**A.** inactive

**Q.** `O=c1cc(CN2CCCN(c3ccc(C(F)(F)F)cn3)CC2)nc2ccccn12` was tested. Which Potency [1] did it give?
**A.** inactive

**Q.** What about the Potency [2] of the same compound?
**A.** inactive

**Q.** How did the Potency [1] turn out when `O=C(Nc1ccc(Cl)c(S(=O)(=O)N2CCOCC2)c1)c1ccc(S(=O)(=O)N2CCCCC2)cc1` was run?
**A.** inactive

**Q.** And the Potency [2]?
**A.** inactive

**Q.** With `Cc1cnc(N2CCC(C(N)=O)CC2)nc1-c1cccc(N(C)C)c1` as the compound, how does the Potency [1] read?
**A.** inactive

**Q.** What about the Potency [2] of the same compound?
**A.** inactive

**Q.** Which Potency [1] does the source give for `O=C1CCc2cc(S(=O)(=O)Nc3cccc(Br)c3)ccc2N1` here?
**A.** inactive

**Q.** And the Potency [2]?
**A.** inactive

**Q.** For `CC(C)Oc1cccc(-c2csc(N3CCC(C(N)=O)CC3)n2)c1`, which Potency [1] is on record?
**A.** inactive

**Q.** What about the Potency [2] of the same compound?
**A.** inactive

**Q.** Which Potency [1] does the source give for `CC(=O)c1ccc(N2CCN(S(=O)(=O)c3ccc4c(c3)CCC(=O)N4)CC2)cc1` here?
**A.** inactive

**Q.** What about the Potency [2] of the same compound?
**A.** inactive

**Q.** With `C=CCNc1oc(-c2ccc(F)cc2)nc1C#N` as the compound, how does the Potency [1] read?
**A.** inactive

**Q.** And the Potency [2]?
**A.** inactive

**Q.** For `O=S(=O)(Nc1nccs1)c1ccc(NCc2cccc(Cl)c2O)cc1`, which Potency [1] is on record?
**A.** inactive

**Q.** And the Potency [2]?
**A.** inactive

**Q.** With `COc1ccc(N2C[C@]34C=C[C@H](O3)C(C(=O)O)C4C2=O)cc1` (stereo not given in full) as the compound, how does the Potency [1] read?
**A.** inactive

**Q.** And the Potency [2]?
**A.** inactive

**Q.** Which Potency [1] does the source give for `O=C(NCCCCN1CCN(c2cccc(Cl)c2Cl)CC1)c1cc2ccccc2s1` here?
**A.** inactive

**Q.** And the Potency [2]?
**A.** inactive

**Q.** What does the source list for `Cc1cc2c(s1)c1cnn(Cc3c(F)ccc(C)c3Cl)c(=O)c1n2C`?
**A.** Potency [1]: inactive; Potency [2]: inactive

**Q.** What does the source list for `Cc1cc2c(s1)c1cnn(Cc3c(F)c(F)c(C)c(F)c3F)c(=O)c1n2C`?
**A.** Potency [1]: inactive; Potency [2]: inactive

**Q.** For `O=C(Cc1ccc(Cl)c(Cl)c1)Nc1ccc(S(=O)(=O)Nc2ccccc2)cc1`, which Potency [1] is on record?
**A.** inactive

**Q.** What about the Potency [2] of the same compound?
**A.** inactive

**Q.** Which Potency [1] does the source give for `Cc1c[nH]c2nccc(Oc3c(F)cc(Nc4cc(Cl)nc(N)n4)cc3F)c12` here?
**A.** inactive

**Q.** What about the Potency [2] of the same compound?
**A.** inactive

**Q.** `CC(=O)Nc1sc2c(c1-c1cccc3c1sc1ccccc13)CCNC2` was tested. Which Potency [1] did it give?
**A.** inactive

**Q.** What about the Potency [2] of the same compound?
**A.** inactive

**Q.** Which results are given for `O=C(NNC(=O)c1nc2ccccc2[nH]1)OCc1ccccc1`?
**A.** Potency [1]: inactive; Potency [2]: inactive

**Q.** For `O=[S+]([O-])(Nc1ccccc1)c1ccc(NCc2cccc(Cl)c2F)cc1`, which Potency [1] is on record?
**A.** inactive

**Q.** And the Potency [2]?
**A.** inactive

**Q.** `CCOC(=O)c1nnc(N[S+](=O)([O-])c2ccc(NC(=O)Cc3ccc(Cl)c(Cl)c3)cc2)s1` was tested. Which Potency [1] did it give?
**A.** inactive

**Q.** What about the Potency [2] of the same compound?
**A.** inactive

**Q.** How did the Potency [1] turn out when `O=C(Nc1ccc(Oc2ccccc2)cc1)Nc1nnc(-c2ccncc2)s1` was run?
**A.** inactive

**Q.** And the Potency [2]?
**A.** inactive

**Q.** With `CCN1CCN(c2cc(-c3ccc(F)cc3)c3c(n2)CCCCCC3)CC1` as the compound, how does the Potency [1] read?
**A.** inactive

**Q.** And the Potency [2]?
**A.** inactive

**Q.** How did the Potency [1] turn out when `Cn1nnnc1Sc1ncnc2scc(-c3ccccc3S(C)(=O)=O)c12` was run?
**A.** inactive

**Q.** And the Potency [2]?
**A.** inactive

**Q.** `COc1cc(NS(=O)(=O)c2ccc3ccccc3c2)c2ncccc2c1` was tested. Which Potency [1] did it give?
**A.** inactive

**Q.** And the Potency [2]?
**A.** inactive

**Q.** For `C=Cc1ccc(C(=O)N2CCCC(CCC(=O)N3CCN(c4ccccn4)CC3)C2)cc1` (stereo not given), which Potency [1] is on record?
**A.** inactive

**Q.** What about the Potency [2] of the same compound?
**A.** inactive

**Q.** With `O=C1CCCC2=C1C(c1[nH]ncc1Cl)NC(=NCc1ccco1)N2` (stereo not given) as the compound, how does the Potency [1] read?
**A.** inactive

**Q.** What about the Potency [2] of the same compound?
**A.** inactive

**Q.** For `O=C(Nc1ccccc1)C1CCN(c2nc(-c3ccc(Br)cc3)cs2)CC1`, which Potency [1] is on record?
**A.** inactive

**Q.** And the Potency [2]?
**A.** inactive
